Bioassay records from PubChem.
Sfp inh – Sfp phosphopantetheinyl transferase inhibition; Biochemical Sfp PPTase activity, qHTS; AID 1490; Potency, µM, hits mostly inhibitors; actives 3.5% (n = 310,000);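 also: the enzyme is Sfp with the accession as filed and its product quenches rhodamine fluorescence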
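Reaction rates are the 30-min fluorescence difference (ex 525, em 598 nm) in wells containing 15 nM Sfp, 5 uM rhodamine-CoA and 12.5 uM BHQ-2-YbbR at pH 7.6 with 10 mM MgCl2.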
BAZ2B block – BAZ2B (human) inhibition | Q9UIF8 | AlphaScreen BAZ2B-H3K14Ac peptide displacement | Potency, µM (series often up to 114 µM), hits mostly inhibitors | actives 4.4% (n = 360,000) | AID 504333; also: nearly all actives have a fitted effect of over 60% in size
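In this displacement format the biotinylated H3(5-23) peptide acetylated at Lys14 serves as ligand at 50 nM, with BAZ2B at 50 nM in PBS pH 7.4 containing 0.01% Tween-20. Donor and acceptor beads are 10 ug/mL final.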
12-LOX inh – blocks human arachidonate 12S-lipoxygenase; purified 12hLO, xylenol orange hydroperoxide absorbance; AID 1671190; actives 1.1% (n = 580,000); Potency, µM (titrated, usually from 108 µM), actives largely listed as inhibitors; P18054
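Hydroperoxide product was detected by ferrous iron/xylenol orange as the 573 to 405 nm absorbance ratio. Arachidonic acid at 40 uM (final) was turned over for 30 min at room temperature by 150 nM human 12hLO, pH 7.0 Hepes buffer, after 15 min compound preincubation.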
G9a inh – G9a (human) methyltransferase inhibition. actives 8.8% (n = 350,000). Potency, µM (top dose mostly 102 µM), usual class: inhibitors. G9a H3K9 monomethylation, AlphaScreen, 2 h. Q96KQ7. AID 504332; also: nearly all actives have a fitted effect of over 75% in size
Target sequence (Q96KQ7 913-1193 limits assumed): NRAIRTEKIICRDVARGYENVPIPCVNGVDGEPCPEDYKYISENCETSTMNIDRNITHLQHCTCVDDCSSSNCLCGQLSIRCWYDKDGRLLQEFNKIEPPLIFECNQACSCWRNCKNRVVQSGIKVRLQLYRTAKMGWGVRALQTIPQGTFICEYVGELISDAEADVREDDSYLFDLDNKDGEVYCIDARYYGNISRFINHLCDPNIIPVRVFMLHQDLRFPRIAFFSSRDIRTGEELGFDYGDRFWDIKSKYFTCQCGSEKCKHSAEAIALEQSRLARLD
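Enzyme 20 nM + cpd, 15 min RT; add b-H3K9 pep 500 nM / SAM 20 uM; 2 h RT; anti-H3K9me1 Ab 0.5 ug/mL + SA donor / anti-rabbit acceptor beads 20 ug/mL each, 10 min; AlphaScreen read.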
JMJD2A Tudor inh – JMJD2A Tudor domain (human) inhibition | O75164 | AlphaScreen JMJD2A-Tudor / H3K4me3 peptide binding | Potency, µM (titrated, usually from 114 µM), hits mostly inhibitors | actives 4.4% (n = 390,000) | AID 504339; also: nearly all actives have a fitted effect of over 50% in size
HP1b binding inh – HP1-beta chromodomain-methylated histone interaction inhibition. P83916. AlphaScreen HP1-beta / biotin-H3K9me3 peptide binding. Potency, µM (series often up to 114 µM), usual class: inhibitors. actives 0.56% (n = 390,000). AID 540317; also: nearly all actives have a fitted effect of over 70% in size
Target sequence (P83916 whole entry, looked up): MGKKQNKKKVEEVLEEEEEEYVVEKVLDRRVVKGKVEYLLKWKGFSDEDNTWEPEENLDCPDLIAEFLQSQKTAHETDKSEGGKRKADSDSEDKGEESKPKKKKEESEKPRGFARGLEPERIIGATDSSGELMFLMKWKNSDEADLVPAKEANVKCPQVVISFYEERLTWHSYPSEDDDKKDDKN
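HP1-beta protein (50 nM final) preincubated 30 min at room temperature with biotinylated H3(1-18)K9me3 peptide (50 nM) in PBS pH 7.4, 0.01% Tween-20, then compound added for 30 min. AlphaScreen streptavidin donor/nickel chelate acceptor beads (10 ug/mL final), 30 min dark, luminescence read.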
Hits are given with their value; i = inactive; ? = inconclusive; nt = no result given; ! = a repeat was not active; [ ] = dose if it differs, or a comment. Only some compounds are listed: those with a hit (about 8.7% of all), similar ones and a draw of the others. Calls follow the shape of the dose curve; as a rule, active = well fitted curve in the direction sought with a large enough effect; inconclusive = small, poorly fitted or top-dose-only effect, or another doubt; inactive = no such curve, though single readings can be large; an effect the other way counts as inactive or inconclusive.

SMILES	Sfp inh	BAZ2B block	12-LOX inh	G9a inh	JMJD2A Tudor inh	HP1b binding inh
CCOC(=O)C1=C(C)C(c2cccc(Oc3ccccc3)c2)NC(=S)N1 (stereo not drawn)	i	?	40µM	i	i	i
CC(c1ccccc1)C1C(C#N)=C(N)SC(N)=C1C#N (stereo not drawn)	22.4µM	i	?	15.8µM	?	i
Cc1cccc(N2CCN(C(=O)c3ccccc3NC(=O)Cn3c(C)cc(C)c(C#N)c3=O)CC2)c1C	nt	nt	i	nt	nt	nt
Cc1ccc(S(=O)(=O)c2nc(-c3ccco3)oc2SCC(N)=O)cc1	i	i	?	?	i	i
O=[N+]([O-])c1ccccc1CN1C[C@H](O)C[C@H]1c1nc(-c2ccncc2)no1	nt	nt	i	nt	nt	nt
Cc1nc(SC(C)C(=O)NC2(C#N)CCCCC2)c2ccccc2n1 (stereo not drawn)	nt	nt	i	nt	nt	nt
CCOc1ccc(CC(=O)NNC(=S)NCCOC)cc1OCC	nt	nt	i	nt	nt	nt
CC(C)c1nnc(C2CN(C(=O)c3nccc4ccccc34)CC23CCOCC3)o1 (stereo not drawn)	nt	nt	i	nt	nt	nt
CN1C2C=C3C(C#N)=C(N)C(C#N)(C#N)[C@H](c4c(F)cccc4F)[C@H]3C1CC2 (stereo partly drawn)	i	?	i	50µM	i	i
NC(=O)CCN(C(=O)c1ccc(Br)cc1)c1ccc(F)cc1	nt	nt	i	nt	nt	nt
COc1cc2ccccc2cc1C(=O)Nc1ccccc1N1CCN(C(C)=O)CC1	nt	nt	i	nt	nt	nt
C/C(=N\Nc1ccccc1Br)c1ccc(-c2ccccc2)cc1	nt	nt	0.708µM	nt	nt	nt
O=C(O)c1ccccc1NCCO	i	nt	i	50µM	i	i
COc1ccc(CC(=O)Nc2c(C(=O)N3CCN(c4ccccc4)CC3)oc3ccccc23)cc1OC	i	i	i	71µM	?	i
Cc1c(C)n(CCCN(C)C)c2ncnc(NCc3ccccc3)c12	i	i	i	79.4µM	?	i
Cc1ccccc1-n1c(O)cc(=O)[nH]c1=S	56µM	i	i	45µM	i	i
COC(=O)c1ccc(-n2c(C)cc(/C=N/n3cnnc3)c2C)cc1	i	?	i	56.2µM	i[11.4 µM]	i
O=C(NCCCN1CCOCC1)c1ccc2c(=O)n(-c3ccc(F)c(Cl)c3)c(=S)[nH]c2c1	i	i	i	40µM	i	i
Nc1ccc(CN2CCCCCC2)cc1	i	i	i	i	i	i
Cc1[nH]c2ccccc2c1C(c1ccccn1)N1CCCC1 (stereo not drawn)	i	i	i	45µM	i	i
Cc1ccc(N2CC(C(=O)NCCS(=O)(=O)N3CCN(c4ccccc4F)CC3)CC2=O)cc1 (stereo not drawn)	i	i	i	i	16µM!	i
Cc1c(N=NC2=C(O)CC(C)(C)CC2=O)c(=O)n(-c2ccccc2)n1C	40µM	35µM	i	i[12.7 µM]	50µM	?
COc1cccc(C(=O)/C(C#N)=N/Nc2cccc(-c3ccnc(C)n3)c2)c1	i	?	i	50µM	?	i
COc1ccc2[nH]c(=O)c(CCC(=O)O)cc2c1	nt	nt	i	nt	nt	nt
CCOc1cc(C(=O)Nc2nc(C)cs2)ccc1OCc1ccncc1	nt	nt	i	nt	nt	nt
SMILES	Sfp inh	BAZ2B block	12-LOX inh	G9a inh	JMJD2A Tudor inh	HP1b binding inh
CC1CCN(c2oc(COc3ccc(F)cc3)nc2C#N)CC1	nt	nt	i	nt	nt	nt
CC(=O)N1CCc2c(sc(NC(=O)C3COc4ccccc4O3)c2C(N)=O)C1 (stereo not drawn)	31.6µM	i	i	nt	i	i
O=C1CCCCCN1CCC(=O)N1CCn2nc(Cc3ccccc3)cc2C1	nt	nt	i	nt	nt	nt
COc1cc(/C=N/NC(=O)CCN2CCN(C)CC2)cc2c1OCO2	i	i	i	i	0.79µM	?
Cc1cccc(C(=O)Nc2c(C)ccc3nsnc23)c1	nt	nt	i	nt	nt	nt
Cc1cc(C)c(NC(=O)Nc2ccccc2)c(C)n1	nt	i	i	i[12.7 µM]	i	i
Cc1ccc2nc(-c3ccc(O)cc3)c(Nc3ccc4c(c3)OCCO4)n2c1	i	i	?	8.9µM	i	i
C=CCn1c(-c2c(C)nc3cc(C)ccn23)n[nH]c1=S	1.78µM	i	?	10µM	10µM	i
O=c1c2ccccc2nc(SCc2cn3ccsc3n2)n1-c1ccccc1	i	?	i	10µM	?	i
S=c1[nH]nc(-c2cccs2)n1/N=C/c1cn(-c2ccccc2)nc1-c1cccs1	i	?	i	nt	?	i
CN1Cc2cccc3c2C(Cc2ccccc2S3)C1 (stereo not drawn)	i	i	i	?	10µM	i
O=C(N/N=C\c1ccc(-c2ccccc2[N+](=O)[O-])o1)C1COc2cc3ccccc3cc2O1 (stereo not drawn)	i	?	i	?	?	i
CC(=O)Nc1cccc(NC(=O)c2cc(-c3cccs3)nc3ccccc23)c1	nt	nt	i	nt	nt	nt
C=CCn1c(SCC(=O)Nc2ccc(N(C)C)cc2)nnc1-c1cccc(C)c1	i	45µM	i	7.9µM	50µM	i
Cc1cccc(OCC(O)CN2CCCN(c3ccc(C(F)(F)F)cn3)CC2)c1 (stereo not drawn)	nt	nt	12.6µM	nt	nt	nt
Clc1ccccc1OCCCCN1CCCC1	i	?	?	?	3.2µM	?
O=C(NC[C@H]1OC[C@@H](NC2COC2)[C@@H]1O)c1ccncc1	nt	nt	i	nt	nt	nt
COc1ccccc1-c1n[nH]c(=S)n1N	44.7µM	?	14.1µM	12.6µM	?	i
CCn1cc(CNC2CC(=O)N(CCc3ccccc3)C2)cn1 (stereo not drawn)	nt	nt	i	nt	nt	nt
O=C(O)/C=C/C(=O)Nc1ccc2nccnc2c1	i	i	i	50.1µM	i	i
COc1ccc(CCCc2nnc(SCC(=O)Nc3nccs3)n2C)cc1C	i	i	i	i[12.7 µM]	i	i
Cc1[nH]c2ccccc2c1C(c1ccccn1)N1CCC(C)CC1 (stereo not drawn)	i	i	i	?	i	i
CCOc1cccc(C(=O)N(Cc2ccc(N(C)C)cc2)CC2CCCO2)c1 (stereo not drawn)	nt	50.1µM	i	14.1µM	?	i
CC(C)C(=O)NC(c1ccc(Cl)cc1Cl)c1ccc2cccnc2c1O (stereo not drawn)	i	?	i	i[0.501 µM]	i	i
O=C(CCCN1C(=O)/C(=C/c2ccccc2)SC1=S)N1CCOCC1	i	39.8µM	i	79.4µM	i	?
CS(=O)(=O)C1=C(O)C(=O)N(CCCC(=O)O)C1c1ccccc1F (stereo not drawn)	i	i	?	i	50.1µM	i
O=C(O)C1CCC1C(=O)Nc1nc(-c2ccc(Cl)s2)cs1 (stereo not drawn)	i	i	i	?	i	i
Cc1noc2c(NCCc3ccccn3)cc(-c3ccccn3)nc12	nt	nt	i	nt	nt	nt
COc1cccc(C(=O)NCC(c2ccc3c(c2)OCO3)N2CCN(c3ccc(F)cc3)CC2)c1 (stereo not drawn)	nt	i	i	44.7µM	?	i
O=C(CN1CCCC1)Nc1ccc(OCc2ccccc2)cc1	i	i	i	?	i	i
